Rows were chosen to be rich in hits. Some 12% of all compounds tested hit in one or more screens of this group.
OTUD3 inh: inhibitors of human OTUD3 deubiquitinase. inhibition, % at 25 µM. purified OTUD3, Ub-rhodamine fluorescence, 2 h. OTU domain-containing protein 3 (Homo sapiens), Q5T2D3. 47,000 tested, 0.7% active
USP30 block: inhibitors of human USP30 deubiquitinase; inhibition, % at 25 µM; AID 1645860, 2021; 47,000 tested, 5.3% active; Ubiquitin carboxyl-terminal hydrolase 30 (Homo sapiens), Q70CQ3; purified USP30, Ub-rhodamine cleavage fluorescence
USP28 inh: inhibitors of human USP28 deubiquitinase. Ubiquitin carboxyl-terminal hydrolase 28 (Homo sapiens), Q96RU2. purified USP28, Ub-rhodamine cleavage fluorescence, 30 min. inhibition, % at 25 µM. 47,000 tested, 3% active. AID 1645857, 2021
USP17 block: inhibitors of human USP17 deubiquitinase; Ubiquitin carboxyl-terminal hydrolase 17-like protein 5 (Homo sapiens), A8MUK1; purified USP17, Ub-rhodamine cleavage fluorescence, 3 h; inhibition, % at 50 µM; 47,000 tested, 6.5% active
Active calls of the source: *; nt = not tested or not shown. Rule as the data show it: active = inhibition above about 30%; inactive = the rest.

SMILES	OTUD3 inh	USP30 block	USP28 inh	USP17 block
Cc1nc2c(nnn2C[C@@H]2CCCN(C(=O)C3CCCC3)C2)c(=O)[nH]1	-9	-3	-6	-14
COc1ccc(-c2noc([C@@H]3C[C@H](NC(=O)c4ccccc4)CN3C)n2)cc1	-4	-47	-5	-64
CC1(C(=O)NCc2ccc(F)cc2)Cn2nc(-c3ccco3)cc2C(=O)N1c1ccc2c(c1)OCCO2 (stereo not drawn)	0	5	35*	37*
Cc1nc2ccc(NC(=O)COc3ccccc3F)cc2s1	-8	-10	-4	-7
Cc1ccc(Cl)cc1NC(=O)N1CCN2CCCCC2C1 (stereo not drawn)	1	1	-6	-3
O=C(OC(C(=O)c1c[nH]c2ccccc12)c1ccccc1)c1cccc(Oc2ccccc2)c1 (stereo not drawn)	-24	-48	-10	-68
O=C(COc1ccc(F)cc1)Nc1noc(-c2ccccc2)n1	-1	74*	44*	63*
O=C(CNc1nc(Nc2ccccc2F)nc(Nc2ccccc2F)n1)Nc1ccccc1	26	81*	49*	7
CSc1cccc(NC(=O)CCc2nc3cccnc3n2Cc2ccccc2)c1	-12	-44	-15	48*
O=C1[C@@H]2Cc3ccccc3CN2C(=O)N1c1ccccc1[N+](=O)[O-]	13	16	11	-11
CC1(C)CC(=O)C2=C(C1)Nc1ccccc1N(C(=O)Cc1ccccc1)C2c1ccc(Cl)cc1 (stereo not drawn)	17	29	19	49*
CC1CCN(C(=O)c2cccc(-c3cnc(NC4CCCCC4)nc3)c2)CC1	-15	-2	-6	-3
Cn1c(=O)c2c(ncn2CC(=O)OCc2ccccc2C#N)n(C)c1=O	10	12	4	7
O=C(Cn1c(=O)n(Cc2ccncc2)c(=O)c2ncccc21)N1CCCc2ccccc21	-2	nt	nt	-19
CN1CCc2c(sc3c2c(NCc2cccnc2)nc2nnnn23)C1	-44	-198	-36	-8
O=C(NCc1ccccc1)c1ccccc1OCc1ccc2c(c1)OCO2	19	35*	3	31*
CCOc1ccc(C(=O)Oc2ccc(-n3cnnn3)cc2)cc1	-8	11	-3	5
O=C(Cn1cnc2cc([N+](=O)[O-])ccc2c1=O)c1c[nH]c2ccccc12	-11	-72	13	20
CC(=O)Nc1ccc(-n2cnc(C(=O)NCc3ccc(F)cc3)c2)nc1	11	12	11	7
C=C(CCC(C)(C)/C=C/CC/C(C)=C/COC(COP(=O)(O)O[C@@H]1OC(C(N)=O)[C@@](C)(O)[C@H](OC(N)=O)C1O[C@@H]1OC(CO[C@@H]2OC(CO)[C@H](O)[C@H](O)C2O)[C@H](O[C@@H]2OC(CO)[C@H](O[C@@H]3OC(C(=O)NC4=C(O)CCC4=O)[C@H](O)[C@H](O)C3O)[C@H](O)C2NC(C)=O)C(O)[C@@H]1NC(C)=O)C(=O)O)CC1C(=C)CCCC1(C)C (stereo partly drawn)	-16	-137	44*	-8
O=C(Nc1cccc(Cl)c1)N1CCC(c2nc(-c3cccnc3)no2)CC1	-7	-6	-7	-17
COc1cccc(NC(=O)c2ccc(SCCN3CCOCC3)nc2)c1	-6	-5	40*	0
Cc1cccc(CNC(=O)C2CCCN(S(=O)(=O)Cc3ccccc3Cl)C2)c1 (stereo not drawn)	5	39*	0	22
CCOc1ccc(C(=O)c2cc3c(CO)cnc(C)c3oc2=O)cc1	-4	-3	-8	-1
N#Cc1ccc(C(=O)N2CCC(c3cc(N)on3)CC2)cc1	14	22	4	12
SMILES	OTUD3 inh	USP30 block	USP28 inh	USP17 block
c1ccc(CN(Cc2ccccc2)c2c3c(nc4ncnn24)CCC3)cc1	11	39*	23	13
Cc1ccc(NCc2cc3c(C(C)(C)C)nn(-c4ccc(Cl)cc4)c3[nH]c2=O)cc1C	14	3	-4	43*
O=C(NCCCN1CCCC1)c1ccc(CS(=O)(=O)c2ccc(Br)cc2)o1	-12	-24	-6	40*
Cc1nc(Sc2ccc3ccccc3c2)c2oc3ccccc3c2n1	12	40*	18	42*
CC(=O)Nc1cccc(NC(=O)Cn2ccc3cc(Br)ccc32)c1	33*	54*	62*	61*
O=c1[nH]ccn2nc3c(c12)CCc1ccccc1-3	5	nt	nt	36*
Cc1ccc(CNC(=O)Cn2ccc3ccn(C)c3c2=O)cc1C	-9	4	-1	nt
CC(C)(C)OC(=O)N1CCCC(c2cnc(N3CC4(CCCCC4)OC3=O)cn2)C1 (stereo not drawn)	3	10	22	-4
CCCCCN(CCCCC)c1ncc2cc3ccccc3nc2c1C#N	-102	-495	-115	-150
CCOc1ccc(CCNC(=O)C(C)n2nc(C)c3ccccc32)cc1OCC (stereo not drawn)	0	-6	-1	-3
CCN(CC)C(=O)c1nc2c(s1)CCN(Cc1cccc(OC)c1)CC2	7	-26	0	4
O=C(Nc1ccc(N2CCOCC2)cc1)C(Cc1ccccc1)NS(=O)(=O)c1ccc2c(c1)OCCO2 (stereo not drawn)	-5	-10	37*	-7
O=C(Nc1ccc(F)cc1F)N1CCc2nc(N3CCCCC3)ncc2C1	1	-21	-1	15
CC1CC(=O)Nc2cc(S(=O)(=O)Nc3cccc(F)c3)ccc2S1 (stereo not drawn)	13	31*	14	12
COc1cc(NC(=O)Nc2nnc(N(C)Cc3ccccc3)s2)cc(OC)c1OC	16	3	7	3
O=C(NCCc1ccccc1)c1cn2cc(Cl)ccc2n1	-2	0	4	-1
c1ccc(CNc2nn3c(-c4cccnc4)cnc3s2)cc1	2	40*	10	32*
CC(=O)c1ccc(S(=O)(=O)N2CCC3(CC2)NC(=O)c2ccccc2N3)cc1	3	12	2	16
Cn1c(=O)c(-c2ccc(C(=O)NCc3cccc(Cl)c3)cc2)nc2cccnc21	19	82*	19	67*
COc1cccc([C@@H]2CN(C(=O)Cn3nc(C)cc3C)C[C@]23CCCCC(=O)N3)c1	8	12	4	5
O=C(CCc1ccc(S(=O)(=O)N2CCOCC2)cc1)OCC(=O)c1ccc(-c2ccccc2)cc1	11	31*	15	25
COc1cnc(CSc2ncccn2)cc1OCC(=O)Nc1c(C)cc(C)cc1C	-2	0	-9	-23
COc1cccc(C2c3[nH]c4ccccc4c3C[C@H]3C(=O)N(c4ccc(C(=O)NCCc5ccc(F)cc5)cc4)C(=O)N23)c1 (stereo partly drawn)	-27	-168	-43	-25
CC1=C(Cn2c3cccc(=O)c-3nc3ccccc32)CCC(C)(C)C1	74*	20	74*	78*
Cc1ccc(-c2c(NC(=O)c3cccs3)n(C)c3ccccc3c2=O)cc1	9	27	14	22

Screens deposited in PubChem by Buhrlage Lab, Dana-Farber Cancer Institute and Novartis Institutes for BioMedical Research (Cambridge, Mass).
